The full list was thinned out, with hits kept by preference.
ROC1-CUL1 inh: blocks human RBX1-Cullin-1 di-ubiquitin formation; P62877+Q13616; in vitro K48 di-Ub FRET, acceptor:donor ratio, 45 min; inhibition, % at 10 µM; 140,000 compounds, 0.6% hits; AID 1347404; in the data active = inhibition above about 25%
Target sequence (P62877 whole entry, looked up): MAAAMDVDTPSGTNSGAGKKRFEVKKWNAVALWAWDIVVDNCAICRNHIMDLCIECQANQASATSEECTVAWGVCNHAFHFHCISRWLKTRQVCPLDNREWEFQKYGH
Target sequence (Q13616 whole entry, looked up): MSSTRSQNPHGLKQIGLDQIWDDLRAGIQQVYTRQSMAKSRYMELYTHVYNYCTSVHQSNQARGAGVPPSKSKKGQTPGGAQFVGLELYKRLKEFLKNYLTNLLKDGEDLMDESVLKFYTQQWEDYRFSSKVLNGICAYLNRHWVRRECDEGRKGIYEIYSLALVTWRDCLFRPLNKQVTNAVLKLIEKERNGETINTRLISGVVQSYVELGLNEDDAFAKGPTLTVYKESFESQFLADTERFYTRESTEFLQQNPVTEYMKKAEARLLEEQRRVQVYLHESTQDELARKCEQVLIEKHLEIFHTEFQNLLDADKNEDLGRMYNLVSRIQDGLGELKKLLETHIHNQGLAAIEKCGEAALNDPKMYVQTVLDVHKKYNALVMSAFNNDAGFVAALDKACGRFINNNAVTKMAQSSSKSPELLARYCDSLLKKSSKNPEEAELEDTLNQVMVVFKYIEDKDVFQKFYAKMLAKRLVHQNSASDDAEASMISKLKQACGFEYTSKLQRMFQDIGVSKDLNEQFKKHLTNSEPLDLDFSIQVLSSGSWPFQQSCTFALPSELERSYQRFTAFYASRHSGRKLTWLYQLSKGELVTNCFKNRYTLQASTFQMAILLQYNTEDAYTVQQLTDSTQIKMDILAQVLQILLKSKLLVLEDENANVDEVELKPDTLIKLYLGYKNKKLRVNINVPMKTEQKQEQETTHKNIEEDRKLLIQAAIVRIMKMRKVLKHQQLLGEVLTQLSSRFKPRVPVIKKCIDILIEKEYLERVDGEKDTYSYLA
The depositor's hits bear a star.

SMILES	ROC1-CUL1 inh
Cc1ccc(Nc2nc(Nc3ccc(C)c(C)c3)nc(N3CCOCC3)n2)cc1C	-4.2
O=C1NN(c2ccccc2)C(=O)/C1=C/c1cc(Br)ccc1OCCCOc1ccc(Cl)cc1	18.1
CCOC(=O)c1c(NC(=O)c2c(F)cccc2F)sc(C)c1-c1cccc(Cl)c1	1.5
COc1ccc(C2Sc3ccccc3N=C3c4cc(F)ccc4OCC32)cc1 (stereo not given)	3.6
COc1cc(/C=C2/C(=O)N(c3cccc(Cl)c3)N=C2C)ccc1OC(=O)c1cccs1	-9.4
Cc1ccc(C2C(C(=O)c3ccc(OCc4ccccc4)c(C)c3)C(=O)C(=O)N2CCN(C)C)cc1 (stereo not given)	72.0*
Cc1ccc(/C=C2/C(=N)N3N=C(c4ccc(C)cc4)SC3=NC2=O)cc1	5.7
CCOc1cc(CNc2ccc(O)cc2)cc(Br)c1OCc1ccc(Cl)cc1	75.7*
COc1ccc(Cl)cc1C(=O)NCCCCCCNC(=O)c1cc(Cl)ccc1OC	-8.5
COc1ccc2c(c1)C(O)(C(F)(F)F)C(=O)O2 (stereo not given)	-2.8
Cc1ccc(C(=O)NC(C)c2nnc(SCC(=O)Nc3cc(Cl)ccc3Cl)n2C)cc1 (stereo not given)	1.5
Cc1noc(C)c1S(=O)(=O)N1CCCC1C(=O)NC1CCCCC1 (stereo not given)	10.3
CCCCC1=NN(C(=O)c2cccc(Cl)c2)C(O)(C(F)(F)F)C1 (stereo not given)	14.7
Cc1ccc(N2C(=O)/C(=C/c3ccc(-c4ccc(C(=O)O)cc4)o3)C(=O)N(c3ccccc3)C2=S)cc1C	4.5
C[n+]1c2cc3ccccc3cc2n2nc3c(cc21)c1cccc2cccc3c21	97.1*
CCOC(=O)C1C(C)=NC(=O)NC1c1ccc(OCC(=O)N/N=C/c2cc(C)n(C)c2C)c(OC)c1 (stereo not given)	-10.5
Nc1c(C=C2C=C(Cl)C(=O)C(Cl)=C2)c(=O)nc2sc(C34CC5CC(CC(C5)C3)C4)nn12	75.9*
COc1ccc(CCC(=O)N2CCc3c(cnc(C)c3CNC(=O)c3ccc(C)s3)C2)cc1OC	6.4
NC(=O)c1c(NC(=O)c2cc(-c3ccccc3)nc3ccccc23)sc2c1CCCCCC2	5.6
CCOc1cc(CNc2ccc(O)cc2)cc(Br)c1OCc1ccccc1	3.8
C=CCN(CC=C)C(=O)c1cccc(OC2CCN(C3CCN(C)CC3)CC2)c1	13.2
O=C(O)CCNc1cccc2ncccc12	80.8*
CC(C)(O)C(=O)/C=C/c1cccc2ccccc12	53.9*
CCOC(=O)c1cc(C(C)C)sc1NC(=O)C1CCCO1 (stereo not given)	4.1
CCN=C1CC=C(Br)C=C(C(=O)/C=C/c2ccc(Cl)cc2)C1=O	17.1
SMILES	ROC1-CUL1 inh
CCc1nc(SCC(=O)Nc2cc(Cl)ccc2OC)c(C#N)c2c1CCCC2	7.5
CCOC(=O)N1CCN(C(=O)c2ccc(N3CCC(NCc4ccc(C)c(F)c4)CC3)cc2)CC1	3.6
CCCCCCCC1=NN2C(=N)/C(=C/c3ccc(-c4cccc(C(=O)O)c4)o3)C(=O)N=C2S1	96.8*
CCc1ccc(-n2c(C)cn3c4c(=O)n(CCCO)c(=O)n(C)c4nc23)cc1	-0.5
CC(=O)/C(C#N)=C/c1ccc(C#N)o1	2.7
Cc1ccc(C2c3c(n[nH]c3C)OC(=N)C2C#N)o1 (stereo not given)	5.3
CCOc1ccc(/C=C2/C(=O)NN(c3cccc(F)c3)C2=O)cc1OC	-4.8
Oc1ccc(NCc2ccccc2OCc2ccccc2)cc1	6.5
Cc1cccc(OCCCOc2ccc(Br)cc2/C=C2\C(=O)NN(c3ccccc3)C2=O)c1	57.3*
CCc1ccc(/C=C2\C(=O)NN(c3ccc(C)cc3)C2=O)cc1	45.3*
c1cncc(CCCn2ccc(-c3cccc(-c4cncnc4)c3)n2)c1	5.8
COc1cc(OC)cc(C(=O)NCCNC(=O)C[n+]2c3ccccc3n3nc4c(cc32)c2cccc3cccc4c32)c1	5.7
CC(C)=CC(=O)/C=C(/C)c1cccs1	-5.4
COc1ccc(N2CCN(C(=O)c3ccc(OC(C)C)cc3)CC2)cc1	-0.1
COc1ccc(OC)c(C(=O)CSc2nnc(COc3ccccc3C)o2)c1	3.0
Cc1cccc(N=C2C(=O)Nc3ccccc32)c1C	0.3
CCS(=O)(=O)c1ncc(CN(C)Cc2cccc(OC)c2)n1CCc1ccccc1	-1.3
O=C1C(=O)N(c2nnc(SCc3ccccc3F)s2)C(c2ccc(Cl)cc2)C1C(=O)c1cc2ccccc2o1 (stereo not given)	-1.8
Cc1ccc(C(=O)O)cc1-c1ccc(/C=C2\SC(=O)N(Cc3ccc(F)cc3)C2=O)o1	-5.1
Cc1ccc(-c2csc(SC3C(=O)N(c4ccccc4)N=C3c3ccccc3)n2)cc1 (stereo not given)	83.3*
O=C1C(C=Nc2cccnc2Cl)C(=O)N(C2CCCCC2)C(=O)N1CCCCl (stereo not given)	-10.1
CC1=C(C#N)C(=O)N(C)C(=O)/C1=C\c1ccc(-c2ccc(C(=O)OC(C)C)cc2)o1	-7.0
CCOC(=O)C1=C(C)n2c(nc3ccccc32)NC1c1ccc(-c2ccc(Br)cc2)o1 (stereo not given)	-6.9
Clc1ccc2c(NCCN3CCN(CCCN4CCN(CCNc5ccnc6cc(Cl)ccc56)CC4)CC3)ccnc2c1	0.1
CCOc1c(Br)cc(Br)cc1/C=N/NC(=O)CN1CCOCC1	3.0
SMILES	ROC1-CUL1 inh
COc1ccc(-c2ccc(OC)c(OC)c2OC)c(OC)c1OC	-5.5
CN1C(=O)C=C(c2ccccc2)CC1=O	98.6*
Cc1nc(C2CCCN(C(=O)c3cc(-c4ccc(C)o4)[nH]n3)C2)cc(=O)[nH]1 (stereo not given)	8.4
CCC(C)N1C(=O)S/C(=C/c2ccc(-c3cc(C(=O)O)ccc3Cl)o2)C1=O (stereo not given)	15.3
CCSc1nc2c([nH]1)c(N)nc[n+]2Cc1ccccc1	17.6
CCOC(=O)c1cc(C)n2nc(-c3ccc(Cl)cc3)cc2n1	0.5
O=C1C(=Cc2ccc(O)c(Br)c2)C(=O)c2ccccc21	-5.5
Cc1cnn(Cc2ccc(F)cc2)c1NC(=O)Cn1nnc(C(C)(C)C)n1	6.7
CC(=O)Nc1ccc2c(c1)C1C=CCC1C(c1ccccc1F)N2 (stereo not given)	-7.5
O=C1CC(O)(C(F)(F)F)Oc2c1ccc1ccccc21 (stereo not given)	-1.3
COc1ccc(CC(=O)NCC2CCCO2)cc1 (stereo not given)	-4.9
CCN(CC1CCN(C2CCN(C)CC2)CC1)C(=O)c1ccc(C=O)cc1	2.2
Cc1cccc(OCC(=O)NC(C)C(=O)N/N=C/c2ccc(OCc3c(C)cc(C)cc3C)cc2)c1 (stereo not given)	11.9
Cc1ccc(NC(=O)C2CC2)c(NC(=O)C2CC2)c1	5.2
O=C(O)c1cccc(-c2ccc(/C=C3\SC(=S)N(c4cccc(F)c4)C3=O)o2)c1	94.0*
Cc1cccc2c1OC(=O)C(C(c1ccc(N(C)C)cc1)C1C(=O)Oc3c(C)cccc3C1=O)C2=O (stereo not given)	91.6*
COc1ccccc1-n1cc(C(=O)NCc2nc(-c3ccccc3NC(=O)C3CCC3)oc2C)cn1	-4.1
COc1cccc(C=C2C(=O)N(C)C(=O)N(C)C2=O)c1	-4.1

High-throughput results as filed in PubChem BioAssay.
